Screening results as filed in PubChem BioAssay.
This is one part of a sample in which hits are shown more often than they occur.
Pf Dd2 growth – qHTS Primary assay for Inhibitors of Plasmodium falciparum Dd2 growth in vitro. Potency, µM (doses to about 28.9 µM), for the others: at the top dose activity, negative = inhibition, actives largely listed as inhibitors. P. falciparum Dd2 growth, SYBR Green, 72 h. hit rate 4.3% among 120,000; active means well fitted inhibition curve with a large enough effect;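 further: plate controls were DMSO vehicle for no effect and reference drug for full effect; nearly all actives have a fitted effect of over 65% in size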
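Infected erythrocytes (Dd2, 0.3% parasitemia, 2.5% hematocrit final) are added to compound in RPMI-1640/Albumax II medium, grown 72 h at 37C in low oxygen, then lysed with saponin/Triton-X containing SYBR Green and read by fluorescence.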
* marks the source's active call; other numbers are inactive results; i = inactive; [ ] = dose if it differs, or a comment. Potency means the concentration at half of the fitted maximal effect.

SMILES	Pf Dd2 growth
C#CCNC(=O)C[C@@H]1c2nc(NC(=O)c3ccc(C(C)(C)C)cc3)sc2C[C@@H]2[C@](C)(CO)[C@H](O)CC[C@]21C	3.98µM*
COc1ccc(C(=O)N2CCC3(CC2)NC(=O)N(Cc2ccc(C)cc2)C3=O)cc1	i
COc1ccc2c(c1)-c1nc(NC(=O)c3cc(Cl)ccc3OC)sc1CC2	-2.4%
CCN(CC)S(=O)(=O)c1ccc2oc(C(=O)N(C)Cc3ccccc3)c(C)c2c1	-22.4%
Cc1ccc(Cn2c(C(=O)NCc3ccccc3Cl)cc3sccc32)cc1	11.2µM*
O=C(CSc1ncc(CO)n1Cc1ccccc1)Nc1nc2ccccc2s1	-33.3%
CC(C)c1ccc(CN2CC(COc3ccccc3)C3(C2)CN(C(=O)c2cn[nH]c2)C3)cc1 (stereo not drawn)	-15.8%
CCCn1c2ccc(F)cc2c2nnc(SCCN3CCCCC3)nc21	7.94µM*
O=C(O)Cn1ccc2cc(OCCc3cccc(-c4ccc(F)cc4F)c3)cnc21	i
CNC(=O)[C@@H](c1ccc(Cl)cc1)N1CCC[C@H]1C(=O)N1CCC1	3.4%[44.1 µM]
O=C(Nc1ccc(O)c(-c2nc3ccccc3o2)c1)c1cccs1	35.9%
CCOC(=O)c1cc(-c2ccccc2)n(CCC(=O)Nc2cc(OCC)ccc2OCC)c1C	20.8%
O=C(NC1CCN(c2cc(-c3ccc(Cl)cc3)[nH]n2)C1)c1ccncc1 (stereo not drawn)	i
O=C1NCCCCCCN(C(=O)c2cccnc2)[C@H]2CCC[C@@H]12	2.4%
Cc1cc(N2CCC(C(=O)NCCC(C)C)CC2)n2nc(C)c(-c3ccc(Cl)cc3)c2n1	58.6%
O=S(=O)(Cc1ccccc1)NCc1cccnc1Oc1ccccc1	-7.3%
NCCc1ccc(CN2CCC(Oc3ncccn3)CC2)cc1	-8.4%
O=C([C@H]1C[C@@H](F)CN1S(=O)(=O)Cc1ccc(Cl)cc1)N1CCOCC1	i
COc1ccc2nc([C@H]3CCN(Cc4cccc(C#N)c4)C3)[nH]c2c1	-2.1%[44.1 µM]
Cc1ccc(C(=O)N2CCc3sc(C(=O)NCc4cccc(F)c4)cc3C2)cc1	i
COc1ccc(-n2cc(CN3CCCC(CO)C3)c(-c3cccc(F)c3)n2)cc1 (stereo not drawn)	12.6µM*
O=C(Cn1ncc2c3ccccc3n(Cc3ccc(F)cc3)c2c1=O)NCCCN1CCCCC1	5.01µM*
COc1ccc(F)cc1-c1ccc(C(=O)O)cc1	i
Cc1cc(C)n2ncc(CN3CCn4nc(C(C)O)cc4C3)c2n1 (stereo not drawn)	1.9%
O=c1cc(-c2cccnc2)oc2c(-c3ccccc3F)nccc12	i
SMILES	Pf Dd2 growth
COC(=O)CNC(=O)c1nc(-c2ccc(F)cc2)c2ccccn12	-11.6%[44.1 µM]
CCN1C(=O)C2(CCN(S(=O)(=O)c3ccc(OC)cc3)CC2)c2ccccc21	62.1%
Cc1ccc(-c2nc3cnccn3c2NCCC(=O)N(C)C)cc1	-10.9%
O=C(NCCC1=CCCCC1)c1ccc(N2CC3CC(C2)[C@H]2CCCC(=O)N2C3)nc1 (stereo partly drawn)	-6.6%
CN1c2cc(C(=O)Nc3ccc(C(F)(F)F)cc3)ccc2C(=O)N2CCCCCC21 (stereo not drawn)	11.2µM*
CN1C(=O)c2ccccc2Sc2ccc(NC(=O)c3ccccc3F)cc21	-4.1%
O=C(c1ccco1)N1CCN(C(=O)C2CCc3ncc(-c4ccsc4)n3C2)CC1 (stereo not drawn)	-17.8%
CS(=O)(=O)N1Cc2ccccc2CC2(CCCN2Cc2cccnc2)C1 (stereo not drawn)	-7.7%
CN(C)C(=O)CN1C(=O)CO[C@H](c2ccc(NC(=O)C3CC3)cc2)[C@H]1CO	8.1%[44.1 µM]
COc1ccc(C(=O)N2CCC[C@H]2c2nc(-c3ccc(OC)c(OC)c3)no2)cc1	-4.4%
Cc1c(CN2CC[C@H]3CC[C@@H](C2)N3)c(=O)n(-c2ccccc2)n1C	-3.4%
CC1(c2ccccc2)N(Cc2ccc(O)cc2)C(=O)OC12CCN(CC1CC1)CC2 (stereo not drawn)	i
Cc1ccsc1C(=O)N1CC2CC(C1)[C@H]1CCCC(=O)N1C2 (stereo partly drawn)	-6.5%
O=C1[C@@H]2C[C@@H](CN2C2CCOCC2)Oc2ccccc2N1Cc1ccccn1	-15.5%[44.1 µM]
COc1ccc(C2Cn3cnc(C(=O)N4CCC(C(=O)Nc5ccccc5F)CC4)c3CO2)cc1 (stereo not drawn)	11.2µM*
CCCCS(=O)(=O)N1CCn2nc(C(O)c3nccn3C)cc2C1 (stereo not drawn)	1.7%
COc1ccc(NC(=O)NC[C@H]2O[C@@H]3C[C@@H](CC(=O)N4CCOCC4)O[C@@H]3[C@@H]2O)cc1	5.9%[44.1 µM]
C[C@]1(CO)[C@H]2Cc3sc(NC(=O)c4ccc(F)cc4)nc3[C@@H](CC(=O)NC3CCCCC3)[C@]2(C)CC[C@H]1O	-10.0%
O=C1NC2(CCN(Cc3ccc(F)cc3)CC2)Oc2ccccc21	10µM*
CCC(CC)C(=O)N1CC[C@@H](CC(=O)O)[C@@H](CC2=NCCc3ccc(C)cc32)C1	-14.2%[44.1 µM]
CCOC(=O)C1=C(C)N=C2SC=C(CC(=O)NCCOC)N2C1c1cccc([N+](=O)[O-])c1 (stereo not drawn)	-18.1%
Cc1noc([C@@H]2CN(C(=O)c3occc3C)C[C@H]2CO)n1	12.2%
